For some of these results: Results with a measured potency or affinity are listed apart. Calls of active or inactive are those of the source.
Details: Ebola virus entry reporter assay, green channel fluorescence

For `Nc1cccc2c1CN(C1CCC(=O)NC1=O)C2=O` (stereo unspecified), which outcome is on record?
Its outcome is “inactive”.

Which outcome does the source give for `C=C[C@H]1CN2CC[C@H]1C[C@@H]2[C@@H](O)c1ccnc2ccc(OC)cc12` here?
Its outcome is “inactive”.

Which outcome does the source give for `Nc1nc(N)c2nc(-c3ccccc3)c(N)nc2n1` here?
Its outcome is “inactive”.

With `CC(COc1ccccc1)N(CCCl)Cc1ccccc1` (stereo unspecified) as the molecule, how does the outcome read?
The outcome was “inactive”.

Which outcome does the source give for `Cc1nccn1CC1CCc2c(c3ccccc3n2C)C1=O` (stereo unspecified) here?
Its outcome is “inactive”.

For `CNC1(C)C2CCC(C2)C1(C)C` (stereo unspecified), which outcome is on record?
Its outcome is “inactive”.

With `NNc1nncc2ccccc12` as the molecule, how does the outcome read?
Its outcome is “inactive”.

For `CNC(=O)c1cc(Oc2ccc(NC(=O)Nc3ccc(Cl)c(C(F)(F)F)c3)cc2)ccn1`, which outcome is on record?
The outcome was “inactive”.

With `Cc1ccc(C)c(OCCCC(C)(C)C(=O)O)c1` as the molecule, how does the outcome read?
The outcome was “inactive”.

Which outcome does the source give for `CCC(C)(C)C(=O)O[C@H]1C[C@@H](C)C=C2C=C[C@H](C)[C@H](CC[C@@H]3C[C@@H](O)CC(=O)O3)[C@H]21` here?
Its outcome is “inactive”.

Which outcome does the source give for `Cc1ccc(S(=O)(=O)NC(=O)NN2CC3CCCC3C2)cc1` (stereo unspecified) here?
The outcome was “inactive”.

For `O=C1[C@H](CC[C@H](O)c2ccc(F)cc2)[C@@H](c2ccc(O)cc2)N1c1ccc(F)cc1`, which outcome is on record?
Its outcome is “inactive”.

With `CCOC(=O)C1(c2ccccc2)CCN(CCC(C#N)(c2ccccc2)c2ccccc2)CC1` as the molecule, how does the outcome read?
The outcome was “inactive”.

With `Oc1ccc(C2CNCCc3c2cc(O)c(O)c3Cl)cc1` (stereo unspecified) as the molecule, how does the outcome read?
The outcome was “inactive”.

With `COc1cc2nc(N3CCN(C(=O)C4CCCO4)CC3)nc(N)c2cc1OC` (stereo unspecified) as the molecule, how does the outcome read?
Its outcome is “inactive”.

Which outcome does the source give for `C#C[C@]1(O)CC[C@H]2[C@@H]3CCC4=Cc5oncc5C[C@]4(C)[C@H]3CC[C@@]21C` here?
The outcome was “inactive”.

For `C#Cc1cccc(Nc2ncnc3cc(OCCOC)c(OCCOC)cc23)c1`, which outcome is on record?
Its outcome is “inactive”.

Which outcome does the source give for `CCn1cc(C(=O)O)c(=O)c2cc(F)c(N3CCNCC3)cc21` here?
The outcome was “inactive”.

With `Nc1ccc(O)c(C(=O)O)c1` as the molecule, how does the outcome read?
Its outcome is “inactive”.

With `CN(C/C=C/C#CC(C)(C)C)Cc1cccc2ccccc12` as the molecule, how does the outcome read?
The outcome was “inactive”.

Which outcome does the source give for `NC1[C@H]2CN(c3nc4c(cc3F)c(=O)c(C(=O)O)cn4-c3ccc(F)cc3F)C[C@@H]12` (stereo partly specified) here?
Its outcome is “inactive”.

Details: Ebola virus entry cell assay, ratio channel

For `CCc1nc(N)nc(N)c1-c1ccc(Cl)cc1`, which outcome is on record?
Its outcome is “inactive”.

With `Clc1ccc(C(c2ccccc2Cl)C(Cl)Cl)cc1` (stereo unspecified) as the molecule, how does the outcome read?
The outcome was “inactive”.

With `Nc1cccc2c1CN(C1CCC(=O)NC1=O)C2=O` (stereo unspecified) as the molecule, how does the outcome read?
The outcome was “inactive”.

Which outcome does the source give for `C=C[C@H]1CN2CC[C@H]1C[C@@H]2[C@@H](O)c1ccnc2ccc(OC)cc12` here?
Its outcome is “inactive”.

For `Nc1nc(N)c2nc(-c3ccccc3)c(N)nc2n1`, which outcome is on record?
The outcome was “inactive”.

For `CC[C@H](C)C(=O)O[C@H]1C[C@@H](C)C=C2C=C[C@H](C)[C@H](CC[C@@H]3C[C@@H](O)CC(=O)O3)[C@H]21`, which outcome is on record?
Its outcome is “inactive”.

For `CC(COc1ccccc1)N(CCCl)Cc1ccccc1` (stereo unspecified), which outcome is on record?
Its outcome is “inactive”.

For `Cc1nccn1CC1CCc2c(c3ccccc3n2C)C1=O` (stereo unspecified), which outcome is on record?
The outcome was “inactive”.

With `CNC1(C)C2CCC(C2)C1(C)C` (stereo unspecified) as the molecule, how does the outcome read?
The outcome was “inactive”.

For `NNc1nncc2ccccc12`, which outcome is on record?
The outcome was “inactive”.

Which outcome does the source give for `CNC(=O)c1cc(Oc2ccc(NC(=O)Nc3ccc(Cl)c(C(F)(F)F)c3)cc2)ccn1` here?
The outcome was “inactive”.

For `Cc1ccc(C)c(OCCCC(C)(C)C(=O)O)c1`, which outcome is on record?
The outcome was “inactive”.

With `CCC(C)(C)C(=O)O[C@H]1C[C@@H](C)C=C2C=C[C@H](C)[C@H](CC[C@@H]3C[C@@H](O)CC(=O)O3)[C@H]21` as the molecule, how does the outcome read?
The outcome was “inactive”.

Which outcome does the source give for `Cc1ccc(S(=O)(=O)NC(=O)NN2CC3CCCC3C2)cc1` (stereo unspecified) here?
Its outcome is “inactive”.

For `CCCN1C[C@H](CSC)C[C@@H]2c3cccc4[nH]cc(c34)C[C@H]21`, which outcome is on record?
Its outcome is “inactive”.

With `CN1CCC[C@@H]1Cc1c[nH]c2ccc(CCS(=O)(=O)c3ccccc3)cc12` as the molecule, how does the outcome read?
The outcome was “inactive”.

Which outcome does the source give for `O=C1[C@H](CC[C@H](O)c2ccc(F)cc2)[C@@H](c2ccc(O)cc2)N1c1ccc(F)cc1` here?
Its outcome is “inactive”.

Which outcome does the source give for `COc1c(C)c2c(c(O)c1C/C=C(\C)CCC(=O)O)C(=O)OC2` here?
The outcome was “inactive”.

With `C=C(CC)C(=O)c1ccc(OCC(=O)O)c(Cl)c1Cl` as the molecule, how does the outcome read?
The outcome was “inactive”.

For `CN(C)CC[C@@H](c1ccc(Br)cc1)c1ccccn1`, which outcome is on record?
The outcome was “inactive”.

For `CCOC(=O)C1(c2ccccc2)CCN(CCC(C#N)(c2ccccc2)c2ccccc2)CC1`, which AC50 is on record?
Its AC50 is 14.1 µM (active).

For `Oc1ccc(C2CNCCc3c2cc(O)c(O)c3Cl)cc1` (stereo unspecified), which outcome is on record?
The outcome was “inactive”.

For `CC1(C)S[C@@H]2[C@H](NC(=O)Cc3ccccc3)C(=O)N2[C@H]1C(=O)O` (tested in a mixture with another compound), which outcome is on record?
Its outcome is “inactive”.

Which outcome does the source give for `COc1cc2nc(N3CCN(C(=O)C4CCCO4)CC3)nc(N)c2cc1OC` (stereo unspecified) here?
The outcome was “inactive”.

For `CC(=O)[C@]1(O)Cc2c(O)c3c(c(O)c2[C@@H](O[C@H]2C[C@H](N)[C@H](O)[C@H](C)O2)C1)C(=O)c1ccccc1C3=O`, which outcome is on record?
Its outcome is “inactive”.

Which AC50 does the source give for `C#C[C@]1(O)CC[C@H]2[C@@H]3CCC4=Cc5oncc5C[C@]4(C)[C@H]3CC[C@@]21C` here?
Its AC50 is 25.1 µM (active).

Which outcome does the source give for `C=C(c1ccc(C(=O)O)cc1)c1cc2c(cc1C)C(C)(C)CCC2(C)C` here?
Its outcome is “inactive”.

Which outcome does the source give for `C[C@](N)(Cc1ccc(O)c(O)c1)C(=O)O` here?
The outcome was “inactive”.

Which AC50 does the source give for `C#Cc1cccc(Nc2ncnc3cc(OCCOC)c(OCCOC)cc23)c1` here?
Its AC50 is 8.91 µM (active).

Which outcome does the source give for `CCn1cc(C(=O)O)c(=O)c2cc(F)c(N3CCNCC3)cc21` here?
The outcome was “inactive”.

With `CCC1=C[C@@H]2CN(C1)Cc1c([nH]c3ccccc13)[C@@](C(=O)OC)(c1cc3c(cc1OC)N(C)[C@H]1[C@@](O)(C(=O)OC)[C@H](OC(C)=O)[C@]4(CC)C=CCN5CC[C@]31[C@@H]54)C2` as the molecule, how does the AC50 read?
The AC50 was 0.282 µM (active).

Which outcome does the source give for `Nc1ccc(O)c(C(=O)O)c1` here?
The outcome was “inactive”.

With `CN(C/C=C/C#CC(C)(C)C)Cc1cccc2ccccc12` as the molecule, how does the outcome read?
The outcome was “inactive”.

Which outcome does the source give for `O=C1Nc2ccc(Cl)cc2[C@@](C#CC2CC2)(C(F)(F)F)O1` here?
The outcome was “inactive”.

For `COc1c(C)c2c(c(O)c1C/C=C(\C)CCC(=O)OCCN1CCOCC1)C(=O)OC2`, which AC50 is on record?
The AC50 was 3.98 µM (active).

For `Cc1cn([C@H]2C[C@H](N=[N+]=[N-])[C@@H](CO)O2)c(=O)[nH]c1=O`, which outcome is on record?
Its outcome is “inactive”.

Which outcome does the source give for `C[C@H]1O[C@H](O[C@H]2[C@H](O)[C@@H](O)[C@@H](O[C@H]3[C@H](O)[C@@H](O)[C@H](O)O[C@@H]3CO)O[C@@H]2CO)[C@H](O)[C@@H](O)[C@@H]1N[C@H]1C=C(CO)[C@@H](O)[C@H](O)[C@H]1O` here?
Its outcome is “inactive”.

With `NC1[C@H]2CN(c3nc4c(cc3F)c(=O)c(C(=O)O)cn4-c3ccc(F)cc3F)C[C@@H]12` (stereo partly specified) as the molecule, how does the outcome read?
Its outcome is “inactive”.

With `CCC(C)n1ncn(-c2ccc(N3CCN(c4ccc(OC[C@H]5CO[C@](Cn6cncn6)(c6ccc(Cl)cc6Cl)O5)cc4)CC3)cc2)c1=O` (stereo partly specified) as the molecule, how does the AC50 read?
Its AC50 is 2 µM (active).

With `CCOC(=O)C1=C(C)NC(C)=C(C(=O)OC)C1c1cccc(Cl)c1Cl` (stereo unspecified) as the molecule, how does the outcome read?
The outcome was “inactive”.
